Inconclusive results are not listed. A call without a number means that no potency is given here. Calls of active or inactive are those of the source. Calls follow the shape of the dose curve; as a rule, active = well fitted cell-killing curve with a large enough effect; inconclusive = small, poorly fitted or top-dose-only effect; inactive = flat fitted curve, though single readings scatter.
experiment: OV-SAHO Cancer Cell Toxicity qHTS against the NCATS CANVASS Library (AID 1347348); settings: OV-SAHO viability, CellTiter-Glo luminescence, 72 h; series mostly up to 38.3 µM; also: nearly all actives have a fitted effect of over 55% in size
Excerpt: Natural products and their derivatives continue to be wellsprings of nascent therapeutic potential. However, many laboratories have limited resources for biological evaluation, leaving their previously isolated or synthesized compounds largely or completely untested. To address this issue, the Canvass library of natural products was assembled (https://tripod.nih.gov/canvass), in collaboration with academic and industry researchers, for quantitative high-throughput screening (qHTS) across a diverse set of cell-based and biochemical assays. The pure (>85% purity by liquid chromatography/mass spectrometry [LC/MS]) Canvass library of 346 natural products were submitted by 45 academic laboratories and companies around the world. We collected pure natural products to circumvent deconvolution and structure elucidation due to time and resource limitations. The library was formatted into 1536-well plates and evaluated in 50 qHTS (in an 11-pnt concentration series) bioassays with broad scope of disease-relevant mechanisms. The resulting data set from 50 different assays was then systematically analyzed to identify overall trends and specific natural products with interesting biological activities. Reported herein are the results of each individual qHTS and their corresponding assay protocol. National Center for Advancing Translational Sciences (NCATS), Rockville, MD National Institute of Health (NIH), Bethesda, Maryland
Cancer Cell Toxicity protocol for cell lines COV-362, OV-KATE, OV-SAHO, UWB1.289, UWB1.289-WTBRCA1, HEK-293, HPAF-II, Panc-1005, SW1088, or U-118MG. 1. In a 1536 well, white solid bottom tissue culture plates (Corning 7494), corresponding cells (COV-362, OV-KATE, OV-SAHO, UWB1.289, UWB1.289-WTBRCA1, HEK-293, HPAF-II, Panc-1005, SW1088, or U-118MG) were dispensed in each well at a final concentration of 1000 cells / well (6uL volume) using the Multidrop Combi (Thermo Fisher Scientific) dispenser. 2. The plates were incubated for 4 hours at 37 degrees C/5% CO2/95% Rh. 3. Compounds were pin transferred (~23nL volume) via Wako Pin-tool (Wako Automation, Richmond VA) equipped with a 1536 pin head. The assay plates were treated with compounds in an 11-pnt concentration series with a final concentration range of […] to 85uM. 4. Bortezomib was used as a single dose control (0.5mM column 4, rows 1 - 32) at a final concentration of 1.9uM and as a 16pnt titration (1mM; 1:2 dilution; 16-points; n = 2; column 3, rows 1 - 32) with final concentration range of 0.1nM - 3.8uM. 5. The assay plates were incubated for 72 hours at 37 degrees C/5% CO2/95% Rh. 6. 3uL CellTiter-Glo detection reagent was then added to the plates (columns 2 - 48, rows 1 - 32) and incubated at room temperature for additional 15min. 7. Luminescence signal was acquired via the ViewLux plate reader (PerkinElmer) using a clear filter, 2 second exposure and 2x binning settings.
Potency is read from the fitted curve at half-maximal effect.

| SMILES | Potency |
| --- | --- |
| CO[C@@H](/C=C/CC/C=C/C(=O)O)[C@@H](O)[C@H](C)/C=C(\C)[C@@H](O)[C@H](C)C(=O)CCCC1CC(=O)NC(=O)C1 | inactive |
| CNCCc1ccccc1 | inactive |
| CN1C(=O)[C@]23CC4C(C)(C)[C@@]5(C[C@@]41CN2CC[C@@]3(C)O)C(=O)Nc1c5ccc2c1OC=CC(C)(C)O2 (some centres undefined) | inactive |
| COC(=O)C1=C2Nc3ccccc3[C@@]23CCN2CC(C(C)=O)C1C[C@H]23 (some centres undefined) | inactive |
| CNCCc1ccc(O)cc1 | inactive |
| CO[C@@H](/C=C/CC/C=C/C(=O)O)[C@@H](O)[C@H](C)[C@@H](O)/C(C)=C/[C@H](C)C(=O)CCCC1CC(=O)NC(=O)C1 | inactive |
| C[C@]12CC(O)C3[C@@H](CCC4C[C@@H](O)CC[C@@]43CO)[C@@]1(O)CCC2C1=CC(=O)OC1 (some centres undefined) | inactive |
| C[C@@H]1CC[C@@H](c2ccoc2)N2C[C@@]3(CC[C@@H]12)CS[C@@]1(CC[C@H]2[C@H](C)CC[C@@H](c4ccoc4)N2[C@@H]1O)C3 | 5.94 µM (active) |
| C/C=C1/CN2CC[C@]34C(=Nc5ccccc53)[C@@H]2C[C@@H]1[C@H]4C(=O)OC | inactive |
| O=C(c1ccccc1O)c1[nH]c(Cl)c(Cl)c1-n1c(C(=O)c2ccccc2O)cc(Cl)c1Cl | 2.11 µM (active) |
| CC[C@@H]1CN2CC[C@@]3(O)C(=Nc4cccc(OC)c43)[C@@H]2C[C@@H]1/C(=C\OC)C(=O)OC | inactive |
| c1ccc2c3c([nH]c2c1)CNCC3 | inactive |
| CN(C)Cc1c[nH]c2ccccc12 | inactive |
| CCN1C[C@]2(C)CC[C@@H](O)[C@]34C1[C@H](C[C@H]23)C12CCC(CC14)[C@](O)(CO)[C@H]2O (some centres undefined) | inactive |
| CO[C@H](c1ccccc1)[C@H]1NC(=O)C(C)NC(=O)C(C[C@@H](C)CO)N(C)C(=O)[C@@H](C(O)c2cn(C(C)(C)C3CO3)c3ccccc23)NC(=O)C(C(C)C=C(C)C)NC(=O)C(CC(C)C)N(C)C(=O)C(C(C)C)NC1=O (some centres undefined) | inactive |
| CC[N@@+]1([O-])C[C@]2(C)CC[C@@H](O)[C@@]34C5C[C@H]6CC[C@@]5(C(C[C@H]23)C41)[C@H](O)[C@@]6(O)CO (some centres undefined) | inactive |
| NCCc1ccccc1 | inactive |
| CC=C1CN(C=O)[C@H]2C[C@@H]1[C@@H](C(=O)OC)[C@@]13CCOC21Nc1ccccc13 (some centres undefined) | inactive |
| CNCCc1c[nH]c2ccccc12 | inactive |
| CCN1C[C@]2(C)CC[C@H](O)[C@]34C1C(C[C@H]23)[C@@]12CC[C@H](CC14)[C@](O)(COC(=O)c1ccc(OC)c(OC)c1)[C@H]2O (some centres undefined) | inactive |
| CCCC[C@@H]1CC[C@H]2CCCC(CCC)N12 (some centres undefined) | inactive |
| CCCCC[C@@H]1OC(=O)[C@@H](C)N(C)C(=O)[C@H](CCCCC)OC(=O)C(C)N(C)C(=O)[C@H](CCCCC)OC(=O)[C@@H](C)N(C)C(=O)[C@H](CCCCC)OC(=O)C(C)N(C)C1=O (some centres undefined) | 3.34 µM (active) |
| COc1ccc(C23Oc4cc(OC)cc(OC)c4[C@](O)([C@H](c4ccccc4)C2C(=O)NCCCCNC(=O)c2ccccc2)[C@@H]3O)cc1 (some centres undefined) | inactive |
| CC(=O)N[C@H]1CCN2CCC[C@H]12 | inactive |
| CC1=CC2CC[C@@H]3[C@@H](C)C[C@H](C)[C@@H](C1)N23 (some centres undefined) | inactive |
| CCC[C@H]1CC[C@H]2[C@H](C)CCC[C@H]2N1 | inactive |
| CCC(=O)CCCCC[C@@H]1NC(=O)[C@H]2CCCCN2C(=O)[C@H]([C@@H](C)CC)NC(=O)[C@H](Cc2cn(OC)c3ccccc23)NC1=O | 3.75 µM (active) |
| CC1=CC(=O)C2=C(C)C[C@H](O)[C@@H]3[C@H](OC(=O)[C@@H]3C)[C@@H]12 | inactive |
| C=C1[C@@H](C)[C@H]2[C@H](Cc3ccccc3)NC(=O)[C@]23OC(=O)/C=C/[C@H](O)CCC[C@@H](C)C/C=C/[C@H]3[C@@H]1O | inactive |

From PubChem BioAssay (NCATS)
